Results reported in PubChem BioAssay AID624351 (Southern Research Specialized Biocontainment Screening …, 2012).
The whole screen tested about 2,400 compounds, of which about 1,400 (58%) were called active. The set was probably picked from earlier hits. Some of the results follow. Values without a mark were called inactive.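 Rule for the calls: active = inhibition of 30% or more at any tested dose; inconclusive = primary hits over the limit that were never retested; inactive = the rest.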

assay: ADP Hunter readout inhibition without MgcRacGAP – biochemical, coupled enzyme counter-screen, artefact control for MgcRacGAP inhibitor project, dose response (AID 624351); settings: fluorescence, no MgcRacGAP; series mostly up to 80 µM;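 note: signal is the ADP detection kit reading of free GDP without any GAP enzyme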;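 for inhibition: 0% = median positive control wells and 100% = median negative control wells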

Row | Compound | IC50 | inhibition
1 | COc1cc(/C=N/N2CCN(c3ccccc3OC)CC2)ccc1O | 36.5 µM (active) | 
2 | COc1ccc(-c2cn[nH]c2-c2ccc(O)cc2O)cc1 | 47.9 µM (active) | 
3 | O=C1C=C(Nc2ccc(O)cc2)CC(c2ccco2)C1 (stereo unspecified) | 17.8 µM (active) | 
4 | O=C(Nc1ccc(O)cc1)C1CC=CCC1 (stereo unspecified) | 64.6 µM (active) | 
5 | COc1cc(C)c(N)cc1C(C)C | 34.2 µM (active) | 
6 | C/C(CCc1ccccc1)=N\NC(=O)C1C2CCCCC21 (stereo unspecified) | inactive | 
7 | Cc1ccc(NC(=O)C2=C(c3ccccc3)S(=O)(=O)CCS2(=O)=O)cc1 | inactive | 
8 | O=C(CN1CCc2ccccc2C1)Nc1ccccc1C(F)(F)F | inactive | 
9 | CCN1CCN(CCOc2cccc(Cl)c2Cl)CC1 | inactive | 
10 | O=C(CN1CCN(c2ccc(O)cc2)CC1)Nc1ccccc1C(=O)NCCc1ccccc1 | 32.9 µM (active) | 
11 | C=C1c2c(Cl)ccc(O)c2C(O)=C2C(=O)[C@]3(O)C(O)=C(C(N)=O)C(=O)[C@@H](N(C)C)[C@@H]3[C@@H](O)C12 (stereo partly specified) | inactive | 
12 | Oc1ccc2c(ccc3[nH]cnc32)c1 | 42.6 µM (active) | 
13 | CCOc1cc(/C=N/Nc2nc(=O)[nH]nc2C)ccc1O | 43.9 µM (active) | 
14 | ON=C1c2ccccc2-c2ccc(O)cc21 | 36.5 µM (active) | 
15 | S=C(NCc1ccco1)NCc1ccco1 | inactive | 
16 | C/C(=N\Nc1nc2ccccc2[nH]1)c1ccc(Cl)s1 | 37.8 µM (active) | 
17 | CCS(=O)(=O)NC(C)C(c1cccs1)N1CCN(c2ccc(OC)cc2)CC1 (stereo unspecified) | 81.8 µM (active) | 
18 | COCCCNCCCCOc1c(Cl)cc(C)cc1Br | inactive | 
19 | CCC(=O)c1ccccc1OCCN1CCN(CC)CC1 | inactive | 
20 | C=CCNC(=O)CN1CCN(C(c2ccccc2)c2ccccc2)CC1 | inactive | 
21 | S=C(c1ccccc1)N1CCN(c2ccccc2)CC1 | inactive | 
22 | COc1ccccc1CN1CCN(Cc2cc(OC)c(OC)cc2OC)CC1 | inactive | 

Row | Compound | IC50 | inhibition
23 | O=c1c2ccccc2n2c(=S)[nH]nc2n1-c1ccccc1 | 20.6 µM (active) | 
24 | COc1nc(Nc2ccc(O)cc2)nc(OC(C(F)(F)F)C(F)(F)F)n1 | 39 µM (active) | 
25 | CN(C)c1ccc(N=Cc2nc(-c3ccccc3)oc2OC(=O)c2cccc(Br)c2)cc1 | inactive | 
26 | COc1ccccc1NS(=O)(=O)c1cc(N)ccc1N1CCCC1 | 75.2 µM (active) | 
27 | Nc1ccccc1Nc1ccccc1 | 34 µM (active) | 
28 | NS(=O)(=O)c1ccc(CCNCC(=O)N2CCC(Cc3ccccc3)CC2)cc1 | inactive | 
29 | Cc1ccc(S(=O)(=O)N2CCN(C(=O)CN3CCN(c4ccc(O)cc4)CC3)CC2)cc1 | 34.6 µM (active) | 
30 | COc1cc(/C=C2/SC(=Nc3ccc(O)cc3)NC2=O)ccc1O | 27.2 µM (active) | 
31 | Oc1ccc(/C=N/NC(=S)NCc2ccco2)cc1 | 44.4 µM (active) | 
32 | CC1=NOC(=O)/C1=C\c1ccc(-c2ccc(Cl)c(C(=O)O)c2)o1 | inactive | 
33 | COc1cc(OC)c(Cl)cc1N | 43.9 µM (active) | 
34 | CCN(CC)CCCC(C)NC(=O)c1c(NC(=O)c2ccccc2)sc2c1CCCC2 (stereo unspecified) | inactive | 
35 | Cc1ccc2c(c1)[nH]c1c(N3CCN(Cc4ccccc4)CC3)ncnc12 | 45.1 µM (active) | 
36 | Cc1cc(-c2ccccc2)nc(N/N=C/c2ccc(N(C)C)cc2)n1 | 80 µM (active) | 
37 | O=C(c1cccc(Cl)c1)N1CCN(Cc2ccncc2)CC1 | inactive | 
38 | CCN=c1scc(C)n1/N=C/c1cc(Br)c(O)c(OC)c1 | 28.7 µM (active) | 
39 | Oc1ccc(Cc2ccccc2Cl)c(O)c1 | 60.2 µM (active) | 
40 | COc1ccc(N2CCC(CNC(=O)Nc3ccc(C)c(C)c3)C2)cc1 (stereo unspecified) | inactive | 
41 | COc1cc(/C=N/NC(=O)c2cccc(N3CCCC3=O)c2)ccc1O | 34.1 µM (active) | 
42 | CCOc1c(C=C(C#N)C#N)c2ccccc2n1CC | inactive | 
43 | O=C(N/C(=C\c1ccc(O)cc1)C(=O)N1CCCCC1)c1ccccc1 | 54.1 µM (active) | 
44 | COc1cc(C(=S)NC2CCCCC2)ccc1O | 36.7 µM (active) | 

Row | Compound | IC50 | inhibition
45 | COc1cc(/C=C/C(=O)OCC(=O)NC2CCS(=O)(=O)C2)ccc1O (stereo unspecified) | 43.2 µM (active) | 
46 | COc1ccc(CNCC(=O)Nc2cc(OC)cc(OC)c2)cc1 | inactive | 
47 | CCOCCCn1c(=O)c2ccccc2n2c(=S)[nH]nc12 | 16.1 µM (active) | 
48 | CC(=O)OCCNc1cc(N2CCN(C)CC2)c2noc3c2c1C(=O)c1ccccc1-3 |  | -4.34% [at 10 µM]
49 | Nc1nc2c(s1)CCc1ccccc1-2 | 48.5 µM (active) | 
50 | Cc1cnc(C(=O)Oc2ccc(-c3ccccc3)cc2)cn1 | inactive | 
51 | C#CCOCCOCCOCCNc1nc(N2CCN(C(=O)[C@H](CCCCN)n3cc([C@@H](N)C(C)CC)nn3)CC2)nc(N2CCN(C(=O)[C@H](Cc3cc4ccccc4[nH]3)n3cc([C@@H](N)C(C)CC)nn3)CC2)n1 (stereo partly specified) | inactive | 
52 | Cc1ccc(-c2cnc(NCc3cc4c(cc3[N+](=O)[O-])OCO4)n2C)cc1C | inactive | 
53 | O=C(COc1ccccc1C(=O)N/N=C\c1ccc(O)c(O)c1)N/N=C/c1ccc(O)c(O)c1 | 28.8 µM (active) | 
54 | c1nc(SSc2ncnc3nc[nH]c23)c2[nH]cnc2n1 | inactive | 
55 | CN(C)CCC(=O)N1C/C(=C/c2ccccc2)C(=O)/C(=C\c2ccccc2)C1 | inactive | 
56 | CCN(Cc1ccncc1)Cc1ccc(OC)cc1OC | inactive | 
57 | O=C(Cn1c(C(=O)NCC2CCCO2)cc2sccc21)c1ccccc1 (stereo unspecified) | 81.6 µM (active) | 
58 | CC(=O)N1CCC(=NNC(=O)c2cc3ccccc3cc2O)CC1 | inactive | 
59 | O=C(Nc1ccccn1)c1ccc2ccccc2c1O | 78.1 µM (active) | 
60 | CSc1ccc(CN2CCC(C(=O)NCc3ccc(C)cc3)CC2)cc1 | inactive | 
61 | O=C1C(Cl)=C(NC(=O)c2ccccc2)C(=O)C(Cl)=C1NC(=O)c1ccccc1 | inactive | 
62 | Cc1ccc2nc(N(CCCN(C)C)C(=O)c3ccc4ncsc4c3)sc2c1 | inactive | 
63 | CCC(CC)N1CCN(C(=O)c2cccc(Cl)c2)CC1 | inactive | 
64 | CCN(CC(=O)Nc1cc(Cl)ccc1OC)CC(=O)NC1CCS(=O)(=O)C1 (stereo unspecified) | inactive | 
65 | Oc1cccc(Nc2ccccc2)c1 | 59.1 µM (active) | 
66 | CC1CN(CCOCCOc2ccccc2-c2ccccc2)CC(C)O1 (stereo unspecified) | inactive | 
